± gives the standard deviation of the averaged measurements.
Experiments:
Assay in all cases: promoter activity interaction Z-score (Lux/OD deviation from empty-vector control); higher = stronger promoter induction by the compound
[1] = system: E. coli BW25113 acrABp lux reporter
Summary of the method: (§1)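 Reporter strains of E. coli BW25113 grew at 37°C in 40 µl LB Lennox in 384-well plates. Readings of OD600 and luminescence were taken every 30 min over 12 h, integrated over 0–8 h (wild type) or 1–9 h (deletion strains), and wells below 10% of the median growth value were excluded. Scores are Z-transformed residuals of growth-normalised luminescence from a fit against a control.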

[2] = system: E. coli BW25113 micFp lux reporter
Summary of the method: as §1

[3] = system: E. coli BW25113 ompFp lux reporter
Summary of the method: as §1

[4] = system: E. coli BW25113 robp lux reporter
Summary of the method: as §1

[5] = system: E. coli BW25113 soxSp lux reporter
Summary of the method: as §1

[6] = system: E. coli BW25113 tolCp lux reporter
Summary of the method: as §1

[7] = 18 µg/ml, genetic background: wild type
[8] = 18 µg/ml, genetic background: ΔmarA
[9] = 18 µg/ml, genetic background: Δrob
[10] = 18 µg/ml, genetic background: ΔsoxS
[11] = 36.1 µg/ml, genetic background: wild type
[12] = 36.1 µg/ml, genetic background: ΔmarA
[13] = 36.1 µg/ml, genetic background: Δrob
[14] = 36.1 µg/ml, genetic background: ΔsoxS
[15] = 72.1 µg/ml, genetic background: wild type
[16] = 72.1 µg/ml, genetic background: ΔmarA
[17] = 72.1 µg/ml, genetic background: Δrob
[18] = 72.1 µg/ml, genetic background: ΔsoxS
[19] = 144.2 µg/ml, genetic background: wild type
[20] = 144.2 µg/ml, genetic background: ΔmarA
[21] = 144.2 µg/ml, genetic background: Δrob
[22] = 144.2 µg/ml, genetic background: ΔsoxS

C[C@]12CC[C@H]3[C@@H](CCC4=CC(=O)CC[C@@]43C)[C@@H]1CC[C@@H]2O [Testosterone]
promoter activity interaction Z-score [1, 7]: -0.445 ± 0.074
promoter activity interaction Z-score [1, 8]: -0.76 ± 0.16
promoter activity interaction Z-score [1, 9]: -0.613 ± 0.11
promoter activity interaction Z-score [1, 10]: -0.272 ± 0.23
promoter activity interaction Z-score [1, 11]: -0.494 ± 0.042
promoter activity interaction Z-score [1, 12]: -1.03 ± 1.1
promoter activity interaction Z-score [1, 13]: -0.524 ± 0.2
promoter activity interaction Z-score [1, 14]: -0.556 ± 0.063
promoter activity interaction Z-score [1, 15]: -0.447 ± 0.14
promoter activity interaction Z-score [1, 16]: 0.264 ± 0.87
promoter activity interaction Z-score [1, 17]: -0.624 ± 0.12
promoter activity interaction Z-score [1, 18]: -0.489 ± 0.08
promoter activity interaction Z-score [1, 19]: -0.411 ± 0.019
promoter activity interaction Z-score [1, 20]: -0.669 ± 0.41
promoter activity interaction Z-score [1, 21]: -0.643 ± 0.08
promoter activity interaction Z-score [1, 22]: -0.295 ± 0.29
promoter activity interaction Z-score [2, 7]: -0.197 ± 0.0038
promoter activity interaction Z-score [2, 8]: 0.0474 ± 0.038
promoter activity interaction Z-score [2, 9]: -0.0298 ± 0.091
promoter activity interaction Z-score [2, 10]: 0.319 ± 0.18
promoter activity interaction Z-score [2, 11]: -0.14 ± 0.34
promoter activity interaction Z-score [2, 12]: 0.094 ± 0.098
promoter activity interaction Z-score [2, 13]: -0.000736 ± 0.15
promoter activity interaction Z-score [2, 14]: -0.0287 ± 0.15
promoter activity interaction Z-score [2, 15]: 0.142 ± 0.26
promoter activity interaction Z-score [2, 16]: 0.527 ± 0.063
promoter activity interaction Z-score [2, 17]: 0.174 ± 0.16
promoter activity interaction Z-score [2, 18]: 0.257 ± 0.41
promoter activity interaction Z-score [2, 19]: 0.181 ± 0.03
promoter activity interaction Z-score [2, 20]: 0.196 ± 0.089
promoter activity interaction Z-score [2, 21]: 0.202 ± 0.074
promoter activity interaction Z-score [2, 22]: 0.625 ± 0.45
promoter activity interaction Z-score [3, 7]: -0.491 ± 0.12
promoter activity interaction Z-score [3, 8]: -0.598 ± 0.2
promoter activity interaction Z-score [3, 9]: -0.803 ± 0.57
promoter activity interaction Z-score [3, 10]: 0.195 ± 0.35
promoter activity interaction Z-score [3, 11]: -0.432 ± 0.41
promoter activity interaction Z-score [3, 12]: -1.1 ± 0.061
promoter activity interaction Z-score [3, 13]: -0.418 ± 0.62
promoter activity interaction Z-score [3, 14]: -0.713 ± 0.022
promoter activity interaction Z-score [3, 15]: -0.907 ± 0.16
promoter activity interaction Z-score [3, 16]: -0.501 ± 0.28
promoter activity interaction Z-score [3, 17]: -0.424 ± 0.42
promoter activity interaction Z-score [3, 18]: -0.715 ± 0.045
promoter activity interaction Z-score [3, 19]: -0.6982 ± 0.0041
promoter activity interaction Z-score [3, 20]: -0.969 ± 0.097
promoter activity interaction Z-score [3, 21]: -0.395 ± 0.47
promoter activity interaction Z-score [3, 22]: -0.339 ± 0.32
promoter activity interaction Z-score [4, 7]: -0.462 ± 0.23
promoter activity interaction Z-score [4, 8]: -1.03 ± 1.1
promoter activity interaction Z-score [4, 9]: -1.05 ± 0.49
promoter activity interaction Z-score [4, 10]: -0.195 ± 0.39
promoter activity interaction Z-score [4, 11]: -0.445 ± 0.22
promoter activity interaction Z-score [4, 12]: -1.14 ± 0.019
promoter activity interaction Z-score [4, 13]: -0.289 ± 0.96
promoter activity interaction Z-score [4, 14]: -0.498 ± 0.64
promoter activity interaction Z-score [4, 15]: -0.398 ± 0.53
promoter activity interaction Z-score [4, 16]: 0.148 ± 0.41
promoter activity interaction Z-score [4, 17]: -0.438 ± 1
promoter activity interaction Z-score [4, 18]: -0.274 ± 0.099
promoter activity interaction Z-score [4, 19]: -0.102 ± 0.59
promoter activity interaction Z-score [4, 20]: -0.151 ± 0.4
promoter activity interaction Z-score [4, 21]: -0.428 ± 0.35
promoter activity interaction Z-score [4, 22]: 0.0605 ± 0.79
promoter activity interaction Z-score [5, 7]: -0.254 ± 0.24
promoter activity interaction Z-score [5, 8]: -0.0384 ± 0.16
promoter activity interaction Z-score [5, 9]: -0.165 ± 0.23
promoter activity interaction Z-score [5, 10]: -0.0975 ± 0.27
promoter activity interaction Z-score [5, 11]: -0.534 ± 0.01
promoter activity interaction Z-score [5, 12]: -0.3 ± 0.046
promoter activity interaction Z-score [5, 13]: -0.108 ± 0.14
promoter activity interaction Z-score [5, 14]: -0.463 ± 0.35
promoter activity interaction Z-score [5, 15]: -0.459 ± 0.01
promoter activity interaction Z-score [5, 16]: -0.148 ± 0.037
promoter activity interaction Z-score [5, 17]: -0.0584 ± 0.12
promoter activity interaction Z-score [5, 18]: -0.399 ± 0.15
promoter activity interaction Z-score [5, 19]: -0.398 ± 0.075
promoter activity interaction Z-score [5, 20]: -0.389 ± 0.044
promoter activity interaction Z-score [5, 21]: -0.368 ± 0.021
promoter activity interaction Z-score [5, 22]: -0.448 ± 0.076
promoter activity interaction Z-score [6, 7]: 0.0813 ± 0.76
promoter activity interaction Z-score [6, 8]: 0.0835 ± 0.37
promoter activity interaction Z-score [6, 9]: -0.682 ± 0.73
promoter activity interaction Z-score [6, 10]: 0.781 ± 0.5
promoter activity interaction Z-score [6, 11]: 0.191 ± 0.092
promoter activity interaction Z-score [6, 12]: -1.71 ± 0.36
promoter activity interaction Z-score [6, 13]: 0.34 ± 0.48
promoter activity interaction Z-score [6, 14]: -0.587 ± 0.0086
promoter activity interaction Z-score [6, 15]: 0.0036 ± 0.71
promoter activity interaction Z-score [6, 16]: -0.0511 ± 0.6
promoter activity interaction Z-score [6, 17]: 0.112 ± 0.27
promoter activity interaction Z-score [6, 18]: 0.394 ± 0.17
promoter activity interaction Z-score [6, 19]: 0.135 ± 0.34
promoter activity interaction Z-score [6, 20]: -0.734 ± 0.57
promoter activity interaction Z-score [6, 21]: 0.644 ± 0.24
promoter activity interaction Z-score [6, 22]: 0.344 ± 0.27
